# Compound activity as filed in PubChem BioAssay.
# ALDH1A1 inh: qHTS Assay for Inhibitors of Aldehyde Dehydrogenase 1 (ALDH1A1); Aldehyde dehydrogenase 1A1 (Homo sapiens), P00352; Purified ALDH1A1, NADH fluorescence, propionaldehyde substrate; 7.3% of 220,000 active; Potency, µM (top dose mostly 75.3 µM), for inactives: top-dose activity, negative = inhibition, actives largely listed as inhibitors;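 further: potency means the concentration at half of the fitted maximal effect; plate controls were no enzyme wells and a reference inhibitor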
# 12-hLO inh: qHTS Assay for Inhibitors of 12-hLO (12-human lipoxygenase); purified 12-hLO, xylenol orange hydroperoxide absorbance; Potency, µM (top dose mostly 57.1 µM), for the others: at the highest dose activity change, negative = inhibition, usual class: inhibitors; 0.12% of 150,000 active; active means well fitted inhibition curve with a large enough effect; inconclusive means small, poorly fitted or top-dose-only effect; further: potency means the concentration at half of the fitted maximal effect; nearly all actives have a fitted effect of over 55% in size
#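 Hydroperoxide formation by human 12-lipoxygenase from 40 uM arachidonic acid was followed colorimetrically via ferric-xylenol orange complex, using the 573/405 nm absorbance ratio. Enzyme concentration was 150 nM, with 30 min reaction at room temperature.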
# LMNA splice mod: qHTS Assay for Modulators of Lamin A Splicing. HeLa LMNA splicing GFP/RFP minigene ratio, 48 h. Potency, µM (highest dose often 46.1 µM), inactives show at the highest dose ratio change, negative = inhibition, most hits filed as inhibitors. 0.01% of 200,000 active. AID 1487, 2009; active means well fitted inhibition curve with a large enough effect in the signal ratio, with a control signal flat, not every such curve was filed as active; inconclusive means small, poorly fitted or top-dose-only effect, or effect the other way, or a change in a side signal; the % refers to the signal ratio; further: potency means the concentration at half of the fitted maximal effect
#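 S3 HeLa stable clones carrying a lamin A-EGFP splicing minigene plus DsRed2 were seeded at 600 cells/well in Opti-MEM with 2% FBS, pin-dosed and incubated 48 h at 37°C. Acumen cytometry (488 nm) gave the GFP/RFP total-intensity ratio.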
# PNC inhibitor: High Content Assay for Compounds that inhibit the Assembly of the Perinucleolar Compartment; activity change (PNC), negative = inhibition, % at 10 µM; 3.1% of 140,000 active; PC3M PTB-GFP, PNC prevalence imaging, 16 h; stronger effect = lower value; AID 2417, 2010;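 active means readout at or below -70, meaning at least 70% loss of cells showing the perinucleolar compartment, a nuclear body marking cancer cells; inconclusive means readout between -30 and a set limit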;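 further: plate controls were DMSO wells for no effect and camptothecin positive control wells for full effect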
#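 Compounds are pinned in duplicate onto adhered PC3M cells stably expressing GFP-tagged PTB and incubated 16 h at 37 C. Cells are then fixed, nuclei stained with Hoechst, and PNC-positive cells counted.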
# HPGD block: qHTS Assay for Inhibitors of HPGD (15-Hydroxyprostaglandin Dehydrogenase); 15-hydroxyprostaglandin dehydrogenase [NAD(+)] (Homo sapiens), P15428; Potency, µM, inactives show at the highest dose activity change, negative = inhibition, hits mostly inhibitors; 4.3% of 150,000 active; purified HPGD, NADH fluorescence kinetic, PGE2 substrate; further: potency means the concentration at half of the fitted maximal effect
# Target sequence (P15428 whole entry, looked up): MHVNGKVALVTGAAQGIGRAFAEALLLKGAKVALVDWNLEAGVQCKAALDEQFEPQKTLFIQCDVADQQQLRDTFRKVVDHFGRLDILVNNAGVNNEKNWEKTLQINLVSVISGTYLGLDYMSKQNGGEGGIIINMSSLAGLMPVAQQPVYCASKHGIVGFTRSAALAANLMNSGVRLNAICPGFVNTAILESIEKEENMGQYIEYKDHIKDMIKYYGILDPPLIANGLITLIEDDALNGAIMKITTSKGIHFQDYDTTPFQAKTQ
#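 20 nM HPGD preincubated 15 min at room temperature with compound in 50 mM Tris-HCl pH 8, 0.01% Tween 20. Started with 1 mM NAD+ and 30 uM prostaglandin E2; NADH fluorescence (360/450 nm) read 5 times over 30-s intervals, last minus first.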
# Numbers without * were called inactive; ? = inconclusive; / = no result shown; [ ] = dose if it differs, or a comment. Only some compounds are listed: those with a hit (about 10% of all), similar ones and a draw of the others. Unless noted, the call rests on the fitted dose curve; in most records, active means well fitted inhibition curve with a large enough effect (not every such curve was filed as active); inconclusive means small, poorly fitted or top-dose-only effect, or another doubt; inactive means no such curve, though single readings can be large or run the other way. Unless noted, on the % scale 0 is the no-effect control and ±100 the full control effect.
SMILES,ALDH1A1 inh,12-hLO inh,LMNA splice mod,PNC inhibitor,HPGD block
CCN(CC)c1ccc(C=Nc2cc(C)ccc2C)c(O)c1,?,-5%,1%,8,-1%
COc1ccc(/C(O)=C2\C(=O)C(=O)N(CCCN(C)C)C2c2ccccc2F)cc1Cl (configuration not stated),-4%,5%,-1%,-3,-3%
S=C(NC1CCCCC1)N1CCC([C@H]2C=NC=N2)CC1,-3%[20.9 µM],-3%[25.6 µM],9%,/,1%
Cc1ccc(-n2ncc3c(N4CCCCCC4)ncnc32)cc1,/,/,-21%[46 µM],/,/
COc1ccccc1NC1=C(N2CCCCC2)C(=O)c2ccccc2C1=O,10µM*,-3%,?,-85*,-4%
CCNc1ncc2nc(-c3cn(C)c4ccccc34)c(=O)n(Cc3ccc(F)cc3)c2n1,-7%,/,?,/,/
COC(=O)C1=C(C)N(Cc2ccccc2)[C@]23O[C@](C(=O)OC)(C(=O)N2C1c1ccccc1)C(C(=O)OC)C3C(=O)OC (some centres not stated),-3%[13.5 µM],/,/,/,/
COc1cccc(OCCNC(=O)CSc2ccc(C(F)(F)F)cc2[N+](=O)[O-])c1,32µM*,0%,-6%,-9,-25%
COc1ccc(C2=NN(C(C#N)c3ccc(OC)cc3)C(c3ccccc3)C2)cc1 (configuration not stated),22µM*,-21%,-7%,14,-6%
COc1ccc(CNCCSc2nnnn2-c2ccccc2)c(OC)c1,/,/,1%[46 µM],/,/
Cc1ccccc1NC(=O)CN1C(=O)C2C3CC(C(Br)C3Br)C2C1=O (configuration not stated),10µM*,-2%,-6%,-17,14µM*
Cc1ccc(C(=O)CNc2ccc(C)c(Cl)c2)cc1,10µM*,5%,-8%,40,-30%
COc1cccc(C(=O)Nc2nc3c(s2)CN(C)CC3)c1,-3%,0%,-6%,6,?
COc1ccccc1-c1nnc(Nc2nc3c(OC)cccc3s2)o1,?,0%,?,-87*,?
Cc1cc(C(=O)Nc2sc(C)c(C)c2C#N)no1,13µM*,-8%,1%,?,-4%
O=c1n(Cc2ccc(F)cc2Cl)c2ccccc2c2nc(-c3ccccc3)nn12,/,/,4%[46 µM],/,/
CCOCCCNC(=O)CN1C(=O)CSc2cc(S(=O)(=O)N3CCCCCC3)ccc21,10µM*,-1%,4%,13,/
COc1ccc(NC(=O)CSc2nc3nc(C)cc(C)n3n2)cc1,/,/,-7%[46 µM],/,/
COc1ccc(S(=O)(=O)N(C)C)cc1NCC(=O)Nc1ccc(Br)cc1F,11µM*,-12%,?,0,-14%
Cc1ccc(NC(=O)c2ccc(CSc3nnc(C)s3)cc2)cc1,?,5%,-8%,-100*,-14%
C1CCC(n2nnnc2CN2CCN(C3CCCC3)CC2)CC1,-5%,-6%,6%,14,-10%
COC(=O)Cn1c(=NC(=O)c2ccc([N+](=O)[O-])s2)sc2cc(Br)ccc21,8.9µM*,-2%,4%,-93*,-14%
CCCCN(C(=O)c1ccc2c(c1)OCO2)c1ccccc1,14µM*,/,/,/,/
Cc1cc(NC(=O)Cn2ccsc2=N)c([N+](=O)[O-])cc1C,1%,/,/,/,/
COc1ccc(/C=C/CN2CCCC(CO)(Cc3cccc(Cl)c3)C2)cc1 (configuration not stated),20µM*,/,/,/,/
SMILES,ALDH1A1 inh,12-hLO inh,LMNA splice mod,PNC inhibitor,HPGD block
C(=N\Nc1nc(-c2ccccc2)cs1)/c1ccncc1,?,/,-13%[46 µM],/,/
CC(=O)Nc1ccc(S(=O)(=O)N2CCN(Cc3ccccn3)CC2)cc1,?,0%,0%,-27,-2%
CCOc1cc(C)c(Cl)cc1S(=O)(=O)NCc1ccc2c(c1)OCO2,?,-9%,-1%,-113*,-10%
C[C@]12C[C@H](O)C3[C@@H](CCC4=CC(=O)CC[C@@]43C)[C@@H]1CC[C@@H]2C(=O)CO (some centres not stated),-9%,/,?,/,-1%
c1ccc(CCN(Cc2ccccc2)C2CCN(C3CCCC3)CC2)cc1,40µM*,/,/,/,/
COc1ccc(OC)c(C2=NOC(C(=O)NCC3CCCO3)C2)c1 (configuration not stated),?,-4%,5%,-5,?
CC(=O)N1CCC2(CC1)CN(c1ccncc1)C2,10%,7%,/,/,-13%
COc1ccccc1OCCNC1CCCC1,?,-8%,-4%,-98*,-9%
COc1ccc(Nc2nc(C)cc(C)c2C(N)=O)cc1,3%,2%,-1%,17,-3%
Cc1[nH]c(=O)[nH]c(=O)c1S(=O)(=O)N(C)Cc1ccccc1,6%,-4%,-3%,-106*,-7%
CCOC(=O)c1ccc2c(c1)C(=O)N(C1CCCCC1)C2=O,22µM*,-2%,2%,-9,-8%
CN(C)C(=O)c1ccc(NC(=O)c2ccccc2Sc2ccccc2C#N)cc1,-12%,-1%,-10%,34,18µM*
C/C(CCN1CCCc2nc(C)c(C)cc21)=N\O[C@@H](C)c1cc(-c2c(C)cc(C)cc2C)no1,4%[13.5 µM],/,/,/,/
COc1ccccc1C(=O)NCc1ccc(-c2nc3ccccc3s2)cc1,?,-3%,?,?,18µM*
CC(C)OC(=O)c1nnn(-c2nonc2N)c1CSc1ccccn1,2.2µM*,-15%,20%,-3,?
CN(C)CCNS(=O)(=O)N(C)C,?,2%[11.4 µM],/,/,-4%
CN(C)C(=O)/N=N/C(=O)N(C)C,?,/,0%,/,-2%
COc1ccc(NC(=O)CSC2CC(=O)N(c3ccc4c(c3)OCCO4)C2=O)cc1 (configuration not stated),14µM*,-2%,5%,42,2%
COc1ccc2nc(NC(=O)CSc3nc(C)cc(=O)[nH]3)sc2c1,?,-27%,-3%,-7,28µM*
C=CCc1cccc(OC)c1OCCOCCn1ccnc1,20µM*,1%,-6%,17,-1%
COc1ccc(/C(N)=N/OC(=O)C2CCC(=O)N2S(=O)(=O)c2ccc(C)cc2)cc1 (configuration not stated),-11%,-4%,2%,-89*,-12%
Cc1cccc(S(=O)(=O)c2cn(Cc3ccccc3)c3cc(N4CCCCC4C)c(F)cc3c2=O)c1 (configuration not stated),/,/,-8%[46 µM],/,/
O=c1cnc2cncnc2n1Cc1ccc(F)cc1,10µM*,/,?,/,/
O=C(CSc1nnnn1-c1ccccc1F)NNC(=O)c1ccco1,14µM*,/,12%[46 µM],/,/
